S-ASM inh – human S-ASM enzyme inhibition; placental ASM, HMU-PC fluorogenic substrate, 60 min; Potency, µM (highest dose often 57.5 µM), without a hit: at the top dose activity change, negative = inhibition, most hits filed as inhibitors; 340,000 tested, 0.006% active
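qHTS format. ASM enzyme prepared from human placenta hydrolyses the fluorogenic substrate HMU-PC0 (9 uM final) over 60 min at 37 °C after a 10 min compound preincubation.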
Abeta yeast res – compounds reversing amyloid beta toxicity in yeast | yeast expressing A-beta42, growth rescue, OD600, 48 h; response scale: 0% DMSO, 100% iron-clioquinol control | Potency, µM (titrated, usually from 46.1 µM), usual class: activators | 410,000 tested, 0.063% active; further: nearly all actives have a fitted effect of over 55% in size
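Yeast growth medium received pinned compounds, then yeast cells expressing toxic A-beta were added; plates incubated at 30 C for 48 hr. Growth read as absorbance at 600 nm, normalized to DMSO and equimolar FeCl3 plus clioquinol controls.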
Rango dissoc inh – inhibition of RanGTP-driven Rango-importin beta dissociation | Potency, µM (doses to about 46.1 µM), for inactives: at the highest dose activity change, negative = inhibition | Biochemical FRET Rango-importin beta, RanGTP-induced dissociation | 340,000 tested, 0.071% active; calls by dose curve; further: % of control where 0% means no effect; nearly all actives have a fitted effect of over 45% in size
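Rango FRET biosensor (snurportin-1 IBB flanked by N-terminal EYFP and C-terminal CFP10) at 0.1 uM, with 0.25 uM importin beta in PBS, 1mM DTT, 0.02% Tween-20, 0.1% BSA. 0.6 uM Ran, 2mM GTP and 0.2 uM RCC1 were then added for 45 min at room temperature. Inhibition read as loss of FRET rise.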
TDP-43 yeast inh – TDP-43 toxicity inhibition in yeast; TDP-43 expressing yeast growth rescue, BacTiter-Glo, 24 h; 410,000 tested, 1.8% active; AID 652104; Potency, µM (highest dose often 46.1 µM), for the others: top-dose growth rescue (activation), usual class: activators; further: % of control where 0% means no effect; nearly all actives have a fitted effect of over 50% in size
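Yeast expressing TDP-43 (pregrown in raffinose, seeded at OD600=0.02 in galactose medium) exposed to compounds 24 hr at 30 deg C. Growth read by BacTiter-Glo luminescence; rescue of toxicity appears as increased signal.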
Rango complex inh – prevents formation of the Rango-importin beta complex; Potency, µM (highest dose often 92.2 µM), for inactives: at the highest dose inhibition of complex formation; 340,000 tested, 0.031% active; Rango CFP/YFP FRET sensor + importin beta, 45 min; AID 540263; Q14974; calls by dose curve;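 further: 0% = DMSO wells and 100% = buffer wells lacking importin beta; nearly all actives have a fitted effect of over 15% in size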
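FRET biosensor (snurportin 1 IBB flanked by EYFP and cerulean), 50 nM, with compound 5 min, then 0.125 microM importin beta in PBS, 1 mM DTT, 0.02% Tween-20, 0.1% BSA. CFP/YFP ratio read after 45 min at room temperature; pre-read flags interference.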
aSyn yeast inh – inhibitors of alpha-synuclein toxicity in yeast; Yeast expressing alpha-synuclein, growth rescue, BacTiter-Glo, 24 h; Potency, µM (titrated, usually from 46.1 µM), for inactives: at the top dose growth rescue (activation), most hits filed as activators; AID 652106; 370,000 tested, 0.14% active; further: % of control where 0% means no effect; nearly all actives have a fitted effect of over 65% in size
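Readout is rescue of growth in alpha-synuclein-expressing yeast, so inhibitors of toxicity appear as activators. Growth after 24 hr at 30 deg C in galactose medium is quantified by luminescence.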
* hit, by the source's call; [ ] = remark or other dose. Sampled rows, rich in hits. Any-hit rate of the full collection: about 2%. Unless noted, the call rests on the fitted dose curve; in most records, active means well fitted curve in the direction sought with a large enough effect; inconclusive means small, poorly fitted or top-dose-only effect, or another doubt; inactive means no such curve, though single readings can be large; an effect the other way counts as inactive or inconclusive. Potency means the concentration at half of the fitted maximal effect.

O=C1c2ccccc2C(=O)c2c1cccc2-n1nnc2ccccc21 was read as S-ASM inh -3%, Abeta yeast res inactive, Rango dissoc inh -2%, TDP-43 yeast inh -14%, Rango complex inh 1% and aSyn yeast inh 2%.
For O=C(C1=C(O)/C(=C/c2ccc(O)cc2)CCC1)C(F)(F)F the results were S-ASM inh -23%, Abeta yeast res inactive, Rango dissoc inh inconclusive, TDP-43 yeast inh 22µM*, Rango complex inh inconclusive and aSyn yeast inh -29%.
For C=C1C=C(C(F)F)n2ncc(C(=O)NCc3ccc(OC)c(OC)c3)c2N1 the results were aSyn yeast inh -14%.
For COc1ccc(-n2c(-c3cnccn3)n[nH]c2=S)cc1 the results were S-ASM inh 2%, Abeta yeast res inactive, Rango dissoc inh 6%, TDP-43 yeast inh -19%, Rango complex inh 4% and aSyn yeast inh 3.5µM*.
CC(C)CCNC(=S)Nc1ccc(Br)cc1 was read as S-ASM inh 0%, Abeta yeast res inactive, Rango dissoc inh 12%, TDP-43 yeast inh inconclusive, Rango complex inh -3% and aSyn yeast inh -33%.
Screening Cc1cccc(-c2nn3c(=O)cc(CN4CCN(C(=O)/C=C/c5ccccc5)CC4)nc3s2)c1 returned Abeta yeast res inactive and TDP-43 yeast inh 12%.
`COCCCNC(=O)CSc1nc2c(sc3ccccc32)c(=O)n1CCc1ccc(OC)c(OC)c1` gave Abeta yeast res inactive and TDP-43 yeast inh 12%.
Screening Cc1c(C(=O)NCc2ccc3c(c2)OCO3)sc(=O)n1Cc1cccc(F)c1 returned Abeta yeast res inactive, TDP-43 yeast inh inconclusive and aSyn yeast inh 1%.
`COc1cc2c(oc(=O)c3cc(C)cc(OC)c32)c2c(C3OC(C)C(O)C(C)(O)C3O)ccc(O)c12` (stereo not given) gave S-ASM inh 33%, Abeta yeast res inactive, Rango dissoc inh inconclusive, TDP-43 yeast inh inconclusive, Rango complex inh inconclusive and aSyn yeast inh 6.3µM*.
For CCCOC(=O)c1c(-c2ccccc2)c(-c2ccccc2)nn(C)c1=O the results were Abeta yeast res inactive and TDP-43 yeast inh 28%.
COC(=O)Cn1c(SCCOc2ccccc2Cl)nc2ccccc21 was read as Abeta yeast res inactive and TDP-43 yeast inh 28µM*.
For COc1ccc2c(c1)CCCC2NS(=O)(=O)OCC(Cl)(Cl)Cl (stereo not given) the results were S-ASM inh -4%, Abeta yeast res inactive, Rango dissoc inh 1%, TDP-43 yeast inh 35µM*, Rango complex inh -1% and aSyn yeast inh -3%.
COc1cccc(C(=O)Nc2nnc(-c3ccc(F)cc3)o2)c1 was read as S-ASM inh 6%, Abeta yeast res inconclusive, Rango dissoc inh 3%, TDP-43 yeast inh 7.1µM*, Rango complex inh 1% and aSyn yeast inh 10µM*.
For CCCCn1c(-c2csc3ccccc23)n[nH]c1=S the results were S-ASM inh 4%, Abeta yeast res inactive, Rango dissoc inh 15%, TDP-43 yeast inh inconclusive, Rango complex inh 0% and aSyn yeast inh 6%.
`O=[N+]([O-])c1ccccc1S(=O)(=O)N1CCN(c2nc(-c3ccccc3)nc3ccccc23)CC1` gave aSyn yeast inh 1%.
`CCN(Cc1nc(-c2ccc(OC)cc2)oc1C)S(=O)(=O)c1ccc(C)cc1` gave Abeta yeast res inactive and TDP-43 yeast inh 11%.
`Nc1c(Cl)c(Cl)nc(C(=O)OCC(=O)N2CCCC2=O)c1Cl` gave S-ASM inh 0%, Abeta yeast res inactive, Rango dissoc inh 11%, TDP-43 yeast inh 8%, Rango complex inh -1% and aSyn yeast inh -2%.
Nc1cc(N2CCOCC2)c(Cl)cc1[N+](=O)[O-] was read as S-ASM inh -11%, Abeta yeast res inactive, Rango dissoc inh -24%, TDP-43 yeast inh 20µM*, Rango complex inh -3% and aSyn yeast inh -1%.
`O=C(Nc1nnc(-c2ccccc2)o1)c1ccc(Cl)cc1` gave S-ASM inh -3%, Abeta yeast res inconclusive, Rango dissoc inh 8%, TDP-43 yeast inh inconclusive, Rango complex inh -3% and aSyn yeast inh inconclusive.
For O=C(NCc1ccc(C(F)(F)F)cc1)c1cccc2c(-c3cccnc3)coc12 the results were Abeta yeast res inactive, TDP-43 yeast inh 13µM* and aSyn yeast inh 12%.
NC1C(N)C(N)C1N (stereo not given) was read as aSyn yeast inh 2%.
O=C(NCC1CCOCC1)c1ccc(-c2ccc(F)c(F)c2)c2ccoc12 was read as Abeta yeast res inactive, TDP-43 yeast inh 25µM* and aSyn yeast inh 9%.
`O=C(CNC(=S)NC(=O)c1cccs1)c1ccccc1` gave S-ASM inh -5%, Abeta yeast res inactive, Rango dissoc inh -14%, TDP-43 yeast inh 21%, Rango complex inh 1% and aSyn yeast inh -7%.
CCOC(=O)/C=C(\C)Sc1cc(=O)oc2ccccc12 was read as S-ASM inh 1%, Abeta yeast res inactive, Rango dissoc inh 5%, TDP-43 yeast inh 14µM*, Rango complex inh 5% and aSyn yeast inh -8%.
`Cn1c(/C(C#N)=N/O)nc2ccccc21` gave S-ASM inh 0%, Abeta yeast res inactive, Rango dissoc inh 0%, TDP-43 yeast inh 13%, Rango complex inh 0% and aSyn yeast inh -1%.
Screening Cc1ccccc1Nc1c(-c2ccco2)nc2c(C)cccn12 returned Abeta yeast res inactive and TDP-43 yeast inh inconclusive.
`CCOc1ccc(Nc2nc3ccccc3n3c(CC)nnc23)cc1` gave Abeta yeast res inactive and TDP-43 yeast inh 25µM*.
Cc1nc(-c2ccc(F)cc2)sc1CCNC(=O)c1ccc(C(C)(C)C)cc1 was read as Abeta yeast res inactive and TDP-43 yeast inh -3%.
For COc1ccc(C2=C(c3ccccc3)OC(OC)c3cc(F)ccc32)cn1 (stereo not given) the results were Abeta yeast res inconclusive, TDP-43 yeast inh 16µM* and aSyn yeast inh inconclusive.
Screening Cc1cc(C)c2c(=O)cc(C(=O)Nc3sc4c(c3C(=O)NCc3ccccc3)CCCC4)oc2c1 returned Abeta yeast res inactive and TDP-43 yeast inh 23%.
COc1cc2c(cc1OC)-c1cc(OCCN3CCOCC3)nc(=O)n1CC2 was read as S-ASM inh 87%, Abeta yeast res inactive, Rango dissoc inh 8.2µM*, TDP-43 yeast inh 7%, Rango complex inh inconclusive and aSyn yeast inh -9%.

Screening data: PubChem, National Center for Advancing Translational Sciences (NCATS)
